Measurements: ChEMBL document CHEMBL3988442, “University of Dundee, Small-Polar-MMV Screening Library” (2021)
Among all 69,000 compounds or so, about 950 (1.4%) showed an effect of 50% or more. The entries come from a sample that favours strong results as a whole.

Each compound was assayed on Mycobacterium tuberculosis (assay: Cornell M. t heat shock assay; further: in the data most compounds retested in dose-response had high values).
Format: functional, organism-based
Design: dose or concentration left out as unconfirmed

| SMILES | Percent Effect [%] |
| --- | --- |
| O=C(CN1CCc2sccc2C1)Nc1ccnc2ccnn12 | 101.6 |
| COc1cc(N2C[C@@H]3COC[C@]3(COc3ncccc3F)C2)ncn1.O=C(O)C(F)(F)F.O=C(O)C(F)(F)F | -28.64 |
| CC(C)c1noc(CS(=O)(=O)CC(=O)NCc2ccccc2)n1 | 49.68 |
| Cc1csc(C(Cc2ccsc2)NC(=O)CN(C)Cc2ccccn2)n1.Cl (stereo unspecified) | 82.59 |
| CSCC[C@@H](CO)Nc1nc(-c2ccccn2)nc2c1c(C)nn2C | 63.32 |
| COc1ccc(CNCC2CCN(c3ccccc3OC)C2)cc1O (stereo unspecified) | 2.532 |
| Cc1noc(NC(=O)c2ccccc2)n1 | 75.22 |
| CCCc1nc(N(C)CCc2noc(C(C)C)n2)c2cnn(C)c2n1 | -6.302 |
| CC(C)(C)OC(=O)NCC1CCCCN1Cc1ccncc1 (stereo unspecified) | 24.03 |
| CNC(=O)[C@@]12CCO[C@@H]1CCN(S(=O)(=O)c1cccnc1)C2.O=C(O)C(F)(F)F | 3.091 |
| Cc1cccc(CN2CC[C@@H]3[C@@H]2CCN3Cc2cccs2)n1.O=C(O)C(F)(F)F.O=C(O)C(F)(F)F | -14.73 |
| O=C(O)C(F)(F)F.O=C(O)C(F)(F)F.O=C1[C@@H]2CCN(Cc3ccoc3)C[C@@H]2OCCN1Cc1cccnc1 | -189.5 |
| COc1cccc(OCCNCc2ccccc2)c1.O=C(O)C(=O)O | -6.728 |
| CC(C)n1cc(C(=O)NC2CCS(=O)(=O)C2)c2ccccc2c1=O (stereo unspecified) | -0.4948 |
| c1ccc2c(CC3CN(Cc4nccs4)CCO3)cccc2c1 (stereo unspecified) | -8.986 |
| O=S(=O)(NCCNc1ccc(-n2cccc2)nn1)c1cccs1 | 103.8 |
| CC(C)c1nc(CNC2CCCN(c3cccnn3)C2)no1 (stereo unspecified) | -11.29 |
| Cc1cc(Cc2ccccc2)cc(C2CCCNC2)n1 (stereo unspecified) | -1.453 |
| Cl.O=C(NCc1ccc(Cl)cc1)N1CCN(CC(O)C2CC2)CC1 (stereo unspecified) | 7.084 |

| SMILES | Percent Effect [%] |
| --- | --- |
| Cn1cccc1C1CCCN1Cc1noc(C(C)(C)C)n1 (stereo unspecified) | -40.09 |
| COc1ccnc(CN2CCCC(CCc3ccccc3)C2)c1OC (stereo unspecified) | 22.56 |
| CCn1ccc2ccnc(CC3CN(C(=O)Cn4ccnc4C)C3)c21.O=CO | -10.71 |
| COCC(=O)NCc1nn(CCN2CCCC2)c(=O)c2ccccc12 | -7.005 |
| O=C(O)C(F)(F)F.O=C(O)C(F)(F)F.O=C(O)C(F)(F)F.c1ccc(N2CC3(CCN(Cc4cccnc4)C3)C2)nc1 | -1.371 |
| Cc1ccc(CN2CCC3(CCC(C(=O)N(C)C)O3)CC2)o1.O=C(O)C(F)(F)F (stereo unspecified) | -7.412 |
| COCCO[C@@H]1CCN(C(=O)c2ccc(C)o2)[C@@H]1Cc1cnn(C)c1 | 11.53 |
| O=C(O)C(F)(F)F.O=C(c1cc[nH]n1)N1CCc2onc(COc3cccnc3)c2C1 | 4.696 |
| COc1ccccc1C(C)N(C)Cc1nc2c(cnn2C)c(=O)[nH]1 (stereo unspecified) | 82.45 |
| Cn1cc(N2CC3(CCN(Cc4ccsc4)CC3)OCC2=O)cn1.O=C(O)C(F)(F)F | -18.04 |
| O=C(O)C(F)(F)F.O=C(O)C(F)(F)F.O=C(O)C(F)(F)F.c1cnn(C[C@@H]2C[C@@H]3CN(CC4CC4)CC[C@@H]3N2c2nccs2)c1 | -5.195 |
| CS(=O)(=O)NCC1CCCCN1Cc1ccccc1C#N (stereo unspecified) | -5.634 |
| COc1ccc(CNC(Cc2ccsc2)c2ccc(C)cn2)c(OC)c1 (stereo unspecified) | 104.3 |
| CCCNC(=O)c1cc2c(s1)CCN2C(=O)CN(C)C.O=C(O)C(F)(F)F | 1.454 |
| c1cc(C2CCCN2CC2CC2)n[nH]1 (stereo unspecified) | 1.213 |
| CC(C)=CCN1C[C@H]2CC[C@@H]1CN(Cc1cc(=O)[nH]c(=O)[nH]1)C2 | 13.63 |
| O=C(N[C@H]1CCCC[C@@H]1O)c1ccc(-c2nc3ccccc3[nH]2)cc1 | 47.47 |
| CCn1cc2c(n1)CN(Cc1nccs1)CC2COCC1CC1.O=C(O)C(F)(F)F (stereo unspecified) | 3.982 |
| Cl.O=C(c1ccccc1Cl)N1CCN(CCc2ccccn2)CC1 | -2.792 |

| SMILES | Percent Effect [%] |
| --- | --- |
| O=C(O)C(F)(F)F.O=C(O)C(F)(F)F.c1cnc(N2CCO[C@H]3CN(CC4CC4)C[C@H]32)nc1 | -34.72 |
| CSCCC1c2nc[nH]c2CCN1Cc1ccccc1C(F)(F)F (stereo unspecified) | -11.51 |
| COc1cc(C(=O)Nc2nc(C)no2)cc(OC)c1Br | 104.3 |
| Cc1ccc(S(=O)(=O)N2CCN(CCCn3ccnc3)CC2)cc1 | 15.57 |
| CCN1CCC2(CC1)OCCN2C(=O)c1ccc(OC)c(Cl)c1.Cl | 7.471 |
| O=C(NCCN1CCOCC1)c1ccn(-c2ccc3ccccn23)n1.O=C(O)C(F)(F)F | -22.38 |
| CN(C)CCN1CCO[C@@H]2CN(C(=O)Cc3ccsc3)CC[C@@H]2C1 | 50.48 |
| CN(Cc1cncnc1)[C@@H]1CN(C(=O)C2CC2)[C@@H]2CCCO[C@H]12.O=C(O)C(F)(F)F | 8.478 |
| COc1cccc2sc(N3CCN(C(=O)c4cc(C)on4)CC3)nc12 | 101.6 |
| CC(N(C)Cc1nc2c(cnn2C)c(=O)[nH]1)C(C)(C)C (stereo unspecified) | 4.654 |
| Cn1ccc(C(=O)Nc2nnc(-c3ccccn3)[nH]2)cc1=O | 24.76 |
| CN1CCC(CNC(=O)c2ccc(O)nc2)c2ccccc21 (stereo unspecified) | 10.05 |
| COc1ccc(CN2CC[C@H]3O[C@@H](C(=O)NCC4CC4)CC[C@H]32)cc1.O=C(O)C(F)(F)F | -25.68 |
| Cn1ncc2c1C(COCC1CC1)N(Cc1ccoc1)CC2.O=C(O)C(F)(F)F.O=C(O)C(F)(F)F (stereo unspecified) | -34.45 |
| O=C(O)C(F)(F)F.c1ncn(Cc2cnc3n2CCN(Cc2ccsc2)CC3)n1 | -8.028 |
| O=C(Cc1ccsc1)N1C[C@@H]2CN(Cc3ccoc3)CCO[C@@H]2C1.O=C(O)C(F)(F)F | -1.836 |
| O=C1C[C@H]2CC[C@@H](CN1)N2C(=O)CCCc1ccc(Cl)cc1 | -2.57 |
| CCOCCCn1c(NC(=O)c2cnc(C)cn2)nc2ccccc21 | 28.96 |
